# Reference: the supplement of paper PMC12494721
# Structures can show the parent of a compound that is named as a salt.
# How the values were obtained:
# Conditions in all cases: 20 µM; incubation time: 27 h, anaerobic, 37 °C;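 for the amine columns active = adjusted P below 0.05 in both replicates with a change the same way and a mean fold change under 0.8 or over 1.25; inactive = the rest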
# [1] = test system: Clostridium sporogenes DSM 1664; test: growth (OD595) fold change vs plate DMSO controls (fold change (ratio)); higher = more growth
# Outline: (§1)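 Growth is expressed as the fold change relative to the median of the DMSO control wells on each plate. Cultures in mGAM were grown anaerobically in 96-well plates for 27 h at 37 °C, shaken, and read at 595 nm. Readings were blank-subtracted, corrected for compound background with 20 µM compound solutions in water, and converted to OD with a calibration factor of 5. Fold changes above 1.5 were set to NA, and each value is the mean of 2 biological replicates.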
# Escherichia coli IAI1 [2] = test: as above
# Outline: as §1
# [3] = test system: Klebsiella aerogenes DSM 30053; test: as above
# Outline: as §1
# [4] = test system: Ruminococcus gnavus DSM 108212; test: as above
# Outline: as §1
# [5] = test system: Klebsiella aerogenes DSM 30053; test: fold change of Histamine concentration vs plate DMSO controls (fold change (ratio)); higher = more amine produced, active = hit call of the paper (significant change in both replicates, either direction)
# Outline: (§2)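 Amines were quantified by LC–triple-quadrupole MS in dynamic MRM mode against external calibration curves, with drift correction within each batch. The samples were whole anaerobic mGAM cultures of four gut bacterial strains, grown for 27 h at 37 °C in 80 µL wells and extracted with cold acetonitrile/methanol with 0.1% formic acid, then centrifuged. Values are reported as fold change over DMSO controls on the same plate. The mean of 2 biological replicates is given.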
# [6] = test system: Clostridium sporogenes DSM 1664; test: fold change of Tryptamine concentration vs plate DMSO controls (fold change (ratio)); higher = more amine produced, active = hit call of the paper (significant change in both replicates, either direction)
# Outline: as §2
# [7] = test system: Ruminococcus gnavus DSM 108212; test: as above
# Outline: as §2
# Escherichia coli IAI1 [8] = test: fold change of Putrescine concentration vs plate DMSO controls (fold change (ratio)); higher = more amine produced, active = hit call of the paper (significant change in both replicates, either direction)
# Outline: as §2
# [9] = test system: Klebsiella aerogenes DSM 30053; test: as above
# Outline: as §2
# Escherichia coli IAI1 [10] = test: fold change of Cadaverine concentration vs plate DMSO controls (fold change (ratio)); higher = more amine produced, active = hit call of the paper (significant change in both replicates, either direction)
# Outline: as §2
# [11] = test system: Klebsiella aerogenes DSM 30053; test: as above
# Outline: as §2
# [12] = test system: Ruminococcus gnavus DSM 108212; test: fold change of 2-Phenylethylamine concentration vs plate DMSO controls (fold change (ratio)); higher = more amine produced, active = hit call of the paper (significant change in both replicates, either direction)
# Outline: as §2
SMILES,growth [1],growth (Escherichia coli IAI1 [2]),growth [3],growth [4],fold change of Histamine concentration [5],fold change of Tryptamine concentration [6],fold change of Tryptamine concentration [7],fold change of Putrescine concentration (Escherichia coli IAI1 [8]),fold change of Putrescine concentration [9],fold change of Cadaverine concentration (Escherichia coli IAI1 [10]),fold change of Cadaverine concentration [11],fold change of 2-Phenylethylamine concentration [12]
Cc1cc(C)c(C2=C(OC(=O)CC(C)(C)C)C3(CCCC3)OC2=O)c(C)c1,0.884,1.02,1.01,0.937,1 (inactive),0.972 (inactive),1.01 (inactive),1.01 (inactive),1.02 (inactive),0.983 (inactive),0.999 (inactive),1.01 (inactive)
N#CC(CCc1ccc(Cl)cc1)(Cn1cncn1)c1ccccc1 (stereo unspecified),1.11,1.08,0.94,1.14,0.476 (inactive),0.979 (inactive),1.04 (inactive),1.07 (inactive),0.482 (inactive),0.972 (inactive),0.478 (inactive),1.08 (inactive)
C[N+]1([O-])[C@@H]2C[C@@H](OC(=O)[C@H](CO)c3ccccc3)C[C@H]1[C@@H]1O[C@@H]12 (stereo partly specified) [Scopolamin-N-oxide hydrobromide],1.05,1.03,1.01,0.938,0.988 (inactive),1.01 (inactive),1.13 (inactive),1 (inactive),0.931 (inactive),0.991 (inactive),1.01 (inactive),1.13 (inactive)
COc1ccccc1N [o-Anisidine],1.07,1.04,0.996,1.01,1.03 (inactive),1.08 (inactive),1 (inactive),1 (inactive),0.983 (inactive),0.947 (inactive),0.997 (inactive),1.01 (inactive)
C1CCc2nnnn2CC1 [Pentylenetetrazole],1.14,0.976,1,0.873,0.957 (inactive),0.963 (inactive),0.836 (inactive),0.994 (inactive),0.975 (inactive),1.01 (inactive),0.998 (inactive),0.876 (inactive)
Nc1nc(N)nc(N)n1 [Melamine],0.88,0.99,0.966,1.11,0.958 (inactive),1.05 (inactive),1.01 (inactive),0.988 (inactive),0.956 (inactive),0.95 (inactive),1.01 (inactive),1.05 (inactive)
NC(=O)C[S+]([O-])C(c1ccccc1)c1ccccc1 (stereo unspecified) [Modafinil],0.82,0.705,0.712,0.795,0.949 (inactive),1.1 (inactive),1.03 (inactive),1.01 (inactive),0.987 (inactive),0.99 (inactive),1 (inactive),1.06 (inactive)
CN1C(=O)CCS(=O)(=O)C1c1ccc(Cl)cc1 (stereo unspecified) [Chlormezanone],1.13,0.97,1.02,0.846,1 (inactive),0.944 (inactive),1.05 (inactive),0.986 (inactive),1.01 (inactive),0.984 (inactive),1.01 (inactive),1.06 (inactive)
CCn1cc(C(=O)O)c(=O)c2cc3c(cc21)OCO3 [Oxolinic acid],0,0.0401,0.348,0.896,0.275 (active),0.0614 (active),1 (inactive),0.59 (active),1.08 (inactive),0.227 (active),0.976 (inactive),0.959 (inactive)
Oc1cc(Cl)ccc1Oc1ccc(Cl)cc1Cl [Triclosan],0.874,0.0332,0.299,1.21,0.0779 (active),0.699 (inactive),0.715 (active),0.258 (active),0.248 (active),1.13 (inactive),0.828 (inactive),0.734 (active)
CC(C)(N)Cc1ccccc1 [Phentermine hydrochloride],0.937,0.981,1.24,0.221,0.896 (inactive),1.03 (inactive),0.176 (active),0.983 (inactive),1.01 (inactive),1.05 (inactive),1.05 (inactive),0.213 (active)
C=C(C)[C@@H]1[C@H]2OC(=O)[C@@H]1[C@]1(O)C[C@H]3O[C@]34C(=O)O[C@H]2[C@]14C [Picrotoxinin],1,0.983,1.04,1.15,0.896 (inactive),1.01 (inactive),1.02 (inactive),0.898 (inactive),0.932 (inactive),0.998 (inactive),0.987 (inactive),1.03 (inactive)
O=c1[nH]c2ccccc2n1C1CCN(CCCC(c2ccc(F)cc2)c2ccc(F)cc2)CC1 [Pimozide],1.41,0.978,0.99,1.25,1.01 (inactive),0.938 (inactive),0.846 (inactive),0.979 (inactive),1.01 (inactive),0.964 (inactive),0.995 (inactive),0.898 (inactive)
